Experimental findings from PubChem BioAssay AID1626 (SRMLSC, 2009) are described below.

Structures are written as SMILES. Where “and” joins values, the source holds several entries; their conditions need not be identical. Equal entries are not always repeated. The campaign covered roughly 220,000 compounds. About 2,000 (0.91%) were called active. Another 2% or so got no clear call; they are omitted. No stated cut-off is given here; in the data, inconclusive means inhibition above about 80% without an active follow-up result; inactive means below that; test concentration not stated here. The list is a sample of the results. Measured potencies and affinities stand elsewhere.

The experiment is described as follows: M. tuberculosis H37Rv growth inhibitors, H37Rv strain (AID 1626).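 Further: bacteria incubated seven days before Alamar blue readout; 0% = bacteria only wells and 100% = bacteria with antibiotic wells.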 The conditions noted are these: hits give high values, concentration not given here.
`O=c1nc(NCc2ccco2)sc2ncccc12`: the inhibition was -7.68% (inactive).

For the compound `Cc1ccc2c(c1)C(=O)N(CCCCO)C2=O`, the inhibition was -0.27% (inactive).

As to `O=C1c2ccc(Oc3ccc4c(c3)C(=O)N(CCCCO)C4=O)cc2C(=O)N1CCCCO`, the inhibition is -9.34% (inactive).

Regarding `COCCNC(=O)c1ccc2c3n(nc2c1)-c1ccc(Cl)cc1CO3`, the inhibition is -12.9% (inactive).

Turning to `CCOC(=O)c1sc(NC(=O)CCN2CCC(C)CC2)c(C(=O)OCC)c1C`, the inhibition was 5.65% (inactive).

In the case of `O=C(COc1ncnc2ccccc12)c1ccc2c(c1)OCCO2`, the inhibition is -5.58% (inactive).

As to `O=C(O)[C@H]1CCCC[C@H]1C(=O)Nc1ccc(Nc2ccccc2)cc1`, the inhibition was 3.28% (inactive).

As for `O=C(O)C1CC=CCC1C(=O)Nc1ccccc1` (centres undefined), the inhibition is -3.59% (inactive).

For the compound `CCCc1cc(=O)n2[nH]c(NCc3ccc(OC)c(OC)c3)nc2n1`, the inhibition was 3.17% (inactive).

Turning to `Cc1ccc(C)c(NC(=O)C(Sc2ncnc3ccccc23)c2ccccc2)c1` (centres undefined), the inhibition is -1.19% (inactive).

Take `O=C(Nc1ccc(OC(F)F)c(Cl)c1)c1cccc(OC(F)F)c1`: the inhibition was 10.2% (inactive).

For the compound `CC(NC(N)=O)C(=O)Nc1ccc(Cl)c(S(=O)(=O)Nc2ccc(Cl)cc2)c1` (centres undefined), the inhibition was 0.16% (inactive).

In the case of `COc1ccc(NC(=O)c2cccc(OC(F)F)c2)cc1Cl`, the inhibition is 0.2% (inactive).

In the case of `CCOc1ccc(NS(=O)(=O)c2cc(NC(=O)c3ccc(C)cc3)ccc2Cl)cc1`, the inhibition is 11.8% (inactive).

Take `CCOC(=O)c1cc(NC(=O)NCc2ccco2)c(C)nc1C`: the inhibition was -7.42% (inactive).

For the compound `O=c1cc(N2CCCCC2)c2ccccc2o1`, the inhibition was -1.79% (inactive).

With `CCOc1cc(CN2CCN(c3cccc(C(F)(F)F)c3)CC2)ccc1O`, the inhibition is -11.9% (inactive).

As for `CCC/C=N/NC(=O)c1cccc(Br)c1`, the inhibition is 7.16% (inactive).

With `Cc1ccccc1-c1nsc(SCC(=O)Nc2ccc3c(c2)OCO3)n1`, the inhibition is 16.3% (inactive).

Turning to `Cc1ccc(-c2nsc(SCC(=O)NCc3ccc4c(c3)OCO4)n2)cc1`, the inhibition was 13.2% (inactive).

On to `O=C(CSc1nc(-c2ccccc2Cl)ns1)Nc1ccc2c(c1)OCO2`, for which the inhibition is 98.8% (inactive).

As for `COc1ccc(-c2nsc(SCC(=O)NCc3ccc4c(c3)OCO4)n2)cc1`, the inhibition was 6.74% (inactive).

Take `Cc1ccc(NC(=O)C2CCCN(C(=O)c3ccc(Cl)cc3)C2)cc1C` (centres undefined): the inhibition is 2.5% (inactive).

With `CC1=NN(C(=O)c2ccco2)C(O)(c2ccccc2)C1` (centres undefined), the inhibition was -2.5% (inactive).

As to `CC(=O)c1cccc(N(CC(=O)N2CCCCC2)S(C)(=O)=O)c1`, the inhibition is 1.7% (inactive).

`CCOc1cc(NC(=S)NCC2CCCO2)c(OCC)cc1NC(=O)c1ccc(F)cc1` (centres undefined): the inhibition was 1.9% (inactive).

`COc1ccc(-c2[nH]ncc2CNCCn2cccn2)c(F)c1`: the inhibition was -7% (inactive).

As for `COc1ccccc1OCC(O)CNCc1ccc2c(c1)OCO2` (centres undefined), the inhibition is -7.62% (inactive).

With `Cc1[nH]n(-c2ccccc2)c(=O)c1C=NCCc1ccccc1`, the inhibition is 0.59% (inactive).

With `CCCCN=Cc1c(C)[nH]n(-c2ccccc2)c1=S`, the inhibition was -2.18% (inactive).

`CS/C(=C\[N+](=O)[O-])Nc1ccc(F)cc1`: the inhibition was 3.42% (inactive).

Regarding `O=C(CN1CCCc2ccccc21)NC(=O)NC1CCCCC1`, the inhibition was 6.06% (inactive).

Turning to `O=C(NC(Nc1nc2ccccc2s1)(C(F)(F)F)C(F)(F)F)c1ccccc1`, the inhibition was -8.04% (inactive).

Take `O=C(NC(Nc1nc2ccc([N+](=O)[O-])cc2s1)(C(F)(F)F)C(F)(F)F)c1cccnc1`: the inhibition was 5.87% (inactive).

Consider `Cc1cc2nnc(SCC(=O)NCc3cccs3)n2c(N)n1`, for which the inhibition is -5.08% (inactive).

As for `COc1ccc(-c2nn(-c3ccccc3)cc2/C=N/n2cnnc2)cc1OC`, the inhibition was -15.3% (inactive).

Consider `COc1ccc(-c2nn(-c3ccccc3)cc2/C=N/NC(N)=S)cc1OC`, for which the inhibition was 2.96% (inactive).

Consider `CCCn1nnnc1NC(=O)COc1ccc(CC)cc1`, for which the inhibition was 0.65% (inactive).

For the compound `CC(=O)N1N=C(c2cccnc2)OC1c1ccccc1Cl` (centres undefined), the inhibition is 2.68% (inactive).

For the compound `NC(=O)c1ccc(NC(=O)COC(=O)/C=C/c2cccs2)cc1`, the inhibition was -2.1% (inactive).

As for `O=C(CS)Nc1ccc2ccccc2c1`, the inhibition is -9.08% (inactive).

Consider `Cc1ccc(NC(=O)COC(=O)/C=C/c2cccs2)cc1`, for which the inhibition is -0.47% (inactive).

Turning to `COc1ccc(N/C(C)=C/C(=S)Nc2ccccc2)cc1`, the inhibition is 29.2% (inactive).

In the case of `CCCCC(=O)Nc1ccc(C)c(O)c1`, the inhibition was 2.73% (inactive).

For the compound `C/C(=C\C(=S)Nc1ccccc1)Nc1ccccc1`, the inhibition was 4.78% (inactive).

`CCCCC(=O)Nc1cccc(NC(=O)CC)c1`: the inhibition is 3.01% (inactive).

In the case of `CC(C)CC(=O)Nc1ccc2ccccc2c1`, the inhibition was 85.1% (inactive) and -4.53% (inactive).

For `O=S(=O)(CCOc1ccccc1)c1nc2ccccc2[nH]1`, the inhibition was -6.66% (inactive).

For `COCCCn1c(SCC(=O)Nc2nc3ccccc3s2)nnc1-c1ccoc1C`, the inhibition is 4.35% (inactive).

Take `Cc1cc(C)c(S(=O)(=O)N2CCCCC2)c(C)c1N(C)S(=O)(=O)c1ccc(Cl)cc1`: the inhibition is 1.13% (inactive).

For `CCOc1nc(C)ccc1-c1noc(CC)n1`, the inhibition is -1.19% (inactive).

Turning to `CCOC(=O)C1CSC(CC(=O)Nc2ccc(Cl)cc2)C(=O)N1` (centres undefined), the inhibition was -6.13% (inactive).

As for `OC1(CNCc2cn[nH]c2-c2cc3ccccc3o2)CCCCC1`, the inhibition was -6.25% (inactive).

Take `COc1cccc(-n2c(SCc3c(C)noc3C)nnc2-c2cccc(S(=O)(=O)N(C)C)c2)c1`: the inhibition was 4.97% (inactive).

With `Cc1ccccc1OCc1csc(N)n1`, the inhibition was 3.59% (inactive).

For the compound `CN=C(C)c1c(O)c2ccccc2oc1=O`, the inhibition was -1.28% (inactive).

In the case of `CC(C)N(C(=O)Cn1c(SCC(=O)Nc2nccs2)nc2ccccc21)C(C)C`, the inhibition is 0.44% (inactive).

Regarding `CC(=O)N1N=C(c2cccc(Br)c2)OC12CCCC2`, the inhibition was -8.1% (inactive).

For `CC(=O)CC(=O)Nc1ccc(Nc2ccccc2)cc1`, the inhibition is 6.81% (inactive).

As for `CCC(=O)Nc1ccc(-c2csc(C)n2)cc1`, the inhibition is 45.9% (inactive).

Consider `Cc1nc(-c2ccc(NC(=O)CC(C)C)cc2)cs1`, for which the inhibition was 31.2% (inactive).

As for `CC(=O)Nc1ccc2ccccc2c1`, the inhibition was 12.4% (inactive).

Turning to `CCOC(=O)C(C(=O)OCC)C(Nc1ccccc1)c1ccccc1` (centres undefined), the inhibition was 1.08% (inactive).

`CCOC(=O)CS(=O)(=O)c1ccc2ccccc2c1`: the inhibition was -12.2% (inactive).

With `O=C(Nc1ccc(Cl)c([N+](=O)[O-])c1)ONC1=NCCCCC1`, the inhibition was 0.03% (inactive).

As to `CCCNC(=O)NC(=O)CN1C(=O)NC(C)(c2ccc(C)cc2)C1=O` (centres undefined), the inhibition is -1.35% (inactive).

As to `CC(C(N)=O)N1C(=O)C2C3C=CC(C3)C2C1=O` (centres undefined), the inhibition was -3.12% (inactive).

Take `Cc1ccc(-c2cc(C(=O)NCc3cccnc3)no2)cc1`: the inhibition is 3.89% (inactive).

Regarding `Cc1ccc(NC(=S)NCCc2c[nH]c3ccccc23)c(C)c1`, the inhibition was 4.17% (inactive).

For `Cc1c(/C=C/C(=O)c2cccs2)cnn1C`, the inhibition was -1.78% (inactive).

Consider `Cc1nn(C)cc1/C=C/C(=O)c1cccs1`, for which the inhibition is 2.82% (inactive).

As for `CCN(CC)C(=S)SCC(=O)Nc1ncc2c(n1)CC(C)(C)CC2=O`, the inhibition is 1.56% (inactive).

Take `CC(=O)C1=C(C)NC(SCC(=O)c2ccc(Cl)cc2)=C(C#N)C1c1ccco1` (centres undefined): the inhibition is 50% (inactive).

Turning to `CCOc1ccccc1NC(=O)CSC1=C(C#N)C(c2ccco2)C(C(=O)Nc2nc3ccccc3s2)=C(C)N1` (centres undefined), the inhibition was 49.1% (inactive).

For the compound `CC(=O)C1=C(C)NC(SCC(=O)c2ccc(Cl)cc2Cl)=C(C#N)C1c1ccco1` (centres undefined), the inhibition was 12.4% (inactive).

Take `CC(=O)C1=C(C)NC(SCC(=O)c2cc(Cl)ccc2Cl)=C(C#N)C1c1ccco1` (centres undefined): the inhibition was 15.3% (inactive).

Take `CC1=C(C(=O)Nc2ccccc2)C(c2ccco2)C(C#N)=C(SCC(=O)Nc2cccc(C)c2C)N1` (centres undefined): the inhibition was 4.09% (inactive).

In the case of `CC(=O)C1=C(C)NC(SCC(=O)c2ccccc2)=C(C#N)C1c1ccco1` (centres undefined), the inhibition was 43.6% (inactive).

On to `CC(=O)C1=C(C)NC(SCc2ccc(C#N)cc2)=C(C#N)C1c1ccco1` (centres undefined), for which the inhibition was -1.27% (inactive).

Take `CC(=O)C1=C(C)NC(SCC(N)=O)=C(C#N)C1c1ccco1` (centres undefined): the inhibition was -4.99% (inactive).

Regarding `CN1CCN(C(=O)c2cc3nc(-c4ccc(F)cc4)cc(C(F)(F)F)n3n2)CC1`, the inhibition is -1.56% (inactive).

For `CC(C)OP(=O)(OC(C)C)C(O)c1ccc(Br)cc1` (centres undefined), the inhibition is -5.46% (inactive).

As for `O=S(=O)(c1ccc(Cl)s1)N1CCC(Cc2ccccc2)CC1`, the inhibition is -5.95% (inactive).

As for `O=C(Nc1cccc([N+](=O)[O-])c1)c1ccc(N2CCCC2=O)cc1`, the inhibition was 3.44% (inactive).

With `COc1cc(C(=O)NNC(=O)c2ccoc2C)cc(OC)c1OC`, the inhibition is -3.54% (inactive).

Consider `COc1ccc(C)cc1NC(=O)COC(=O)C1CCN(C(=O)c2ccc(Cl)cc2)CC1`, for which the inhibition is 3.93% (inactive).

Consider `Cc1ccc(NC(=O)Cn2c(O)c(N=NC(=O)c3ccncc3)c3ccccc32)cc1`, for which the inhibition was -1.42% (inactive).

Consider `O=C(C1CCCCC1)N1CCN(C(=O)C2CCCCC2)CC1`, for which the inhibition was -1.95% (inactive).

As for `Cc1c(CCC(=O)O)c(=O)n2c([nH]c3ccccc32)c1C#N`, the inhibition was -32.2% (inactive).

As to `Cc1c(CCC(C)C)c(=O)n2c([nH]c3ccccc32)c1C#N`, the inhibition is 5.47% (inactive).

Take `CCc1c(C)c(C#N)c2[nH]c3ccccc3n2c1=S`: the inhibition was -5.86% (inactive).

`CCc1cc(=S)n2c([nH]c3ccccc32)c1C#N`: the inhibition was -2.47% (inactive).

For the compound `COc1c(O)ccc2cnn(-c3ccccc3C)c(=O)c12`, the inhibition is -8.74% (inactive).

For the compound `CC1CC(C)CN(CC(O)COCCOc2ccc(Br)cc2)C1` (centres undefined), the inhibition was 0.51% (inactive).

Consider `CCCCN1CC[C@H]2C=CC[C@@H](C(=O)Nc3ccccc3)[C@H]2C1=O`, for which the inhibition was -7.03% (inactive).

As to `[O-][n+]1onc2c3ccnnc3ccc21`, the inhibition is 58.6% (inactive).

For the compound `c1ccc(-c2cc3c(ccc4nonc43)nn2)cc1`, the inhibition is -7.6% (inactive).

Take `COc1ccc2c(c1)c(=O)cc(-c1ccccc1)n2C`: the inhibition was -2.37% (inactive).

`Cn1c(-c2ccccc2)cc(=O)c2ccccc21`: the inhibition is 1.71% (inactive).

As usually defined, the inhibition is the change of the read-out against control, counted positive when it falls.
